# In PubChem BioAssay AID1159580 (chemical genetic matrix, 2015):
# Values joined by “and” are separate entries in the source; they are usually repeats but may differ in a detail not shown here. Equal entries are not always repeated. About 2,000 (36%) of roughly 5,500 compounds were called active. Inconclusive results (about 18%) are left out. No stated cut-off is given here; in the data, active means normalized growth mostly below about 0.91 (no sharp cut-off); inconclusive means no clear call, values can overlap the other calls; inactive means mostly above about 0.92. This is one part of the list.
# Test: chemical genetic growth profiling, strain panel (AID 1159580);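 further: tested at 20 µM; growth read once vehicle control cultures reached saturation at 30 °C; 1 = growth at the plate median or of vehicle wells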
# Conditions: S. cerevisiae deletion strains, growth OD
smiles,measurement,setting,value
C=C(C)[C@H]1CC=C(C(=O)O)CC1,normalized growth,"locus YAL013W, strain DEP1, stronger effect = lower value",1.01 (inactive)
same,normalized growth,"locus YAL021C, strain ccr4, stronger effect = lower value",0.968 (inactive)
same,normalized growth,"locus YAL026C, strain drs2, stronger effect = lower value",0.958 (inactive)
same,normalized growth,"locus YAL030W, strain snc1, stronger effect = lower value",0.985 (inactive)
same,normalized growth,"locus YBL061C, strain skt5, stronger effect = lower value",0.986 (inactive)
same,normalized growth,"locus YBR009C, strain hhf1, stronger effect = lower value",0.939 (inactive)
same,normalized growth,"locus YBR021W, strain FUR4, stronger effect = lower value",0.82 (active)
same,normalized growth,"locus YBR023C, strain chs3, stronger effect = lower value",0.985 (inactive)
same,normalized growth,"locus YBR171W, strain sec66, stronger effect = lower value",0.961 (inactive)
same,normalized growth,"locus YBR229C, strain ROT2, stronger effect = lower value",1.01 (inactive)
same,normalized growth,"locus YBR231C, strain swc5, stronger effect = lower value",0.939 (inactive)
same,normalized growth,"locus YBR279W, strain paf1, stronger effect = lower value",0.972 (inactive)
same,normalized growth,"locus YCL011C, strain gbp2, stronger effect = lower value",0.973 (inactive)
same,normalized growth,"locus YCL016C, strain dcc1, stronger effect = lower value",0.979 (inactive)
same,normalized growth,"locus YCL029C, strain bik1, stronger effect = lower value",0.938 (inactive)
same,normalized growth,"locus YCL061C, strain MRC1, stronger effect = lower value",0.944 (inactive)
same,normalized growth,"locus YCL069W, strain vba3, stronger effect = lower value",0.984 (inactive)
same,normalized growth,"locus YCR088W, strain abp1, stronger effect = lower value",0.994 (inactive)
same,normalized growth,"locus YDL005C, strain med2, stronger effect = lower value",0.97 (inactive)
same,normalized growth,"locus YDL035C, strain GPR1, stronger effect = lower value",0.926 (inactive)
same,normalized growth,"locus YDL040C, strain nat1, stronger effect = lower value",0.995 (inactive)
same,normalized growth,"locus YDL074C, strain BRE1, stronger effect = lower value",0.945 (inactive)
same,normalized growth,"locus YDL101C, strain DUN1, stronger effect = lower value",0.976 (inactive)
same,normalized growth,"locus YDL134C, strain PPH21, stronger effect = lower value",0.944 (inactive)
same,normalized growth,"locus YDL185W, strain tfp1, stronger effect = lower value",0.871 (active)
same,normalized growth,"locus YDL192W, strain arf1, stronger effect = lower value",0.957 (inactive)
same,normalized growth,"locus YDR001C, strain nth1, stronger effect = lower value",0.986 (inactive)
same,normalized growth,"locus YDR069C, strain doa4, stronger effect = lower value",0.999 (inactive)
same,normalized growth,"locus YDR101C, strain arx1, stronger effect = lower value",0.926 (inactive)
same,normalized growth,"locus YDR137W, strain rgp1, stronger effect = lower value",1.04 (inactive)
same,normalized growth,"locus YDR159W, strain sac3, stronger effect = lower value",0.94 (inactive)
same,normalized growth,"locus YDR162C, strain NBP2, stronger effect = lower value",0.989 (inactive)
same,normalized growth,"locus YDR195W, strain ref2",0.844 (active)
same,normalized growth,"locus YDR297W, strain sur2, stronger effect = lower value",0.971 (inactive)
same,normalized growth,"locus YDR318W, strain mcm21, stronger effect = lower value",0.938 (inactive)
same,normalized growth,"locus YDR334W, strain swr1, stronger effect = lower value",0.971 (inactive)
same,normalized growth,"locus YDR335W, strain msn5, stronger effect = lower value",0.975 (inactive)
same,normalized growth,"locus YDR388W, stronger effect = lower value",0.952 (inactive)
same,normalized growth,"locus YDR392W, strain spt3, stronger effect = lower value",0.934 (inactive)
same,normalized growth,"locus YDR502C, strain sam2, stronger effect = lower value",0.926 (inactive)
same,normalized growth,"locus YEL003W, strain gim4, stronger effect = lower value",0.943 (inactive)
same,normalized growth,"locus YEL037C, strain rad23, stronger effect = lower value",0.988 (inactive)
same,normalized growth,"locus YEL061C, strain CIN8 (second series), stronger effect = lower value",0.991 (inactive)
same,normalized growth,"locus YEL061C, strain CIN8, stronger effect = lower value",1 (inactive)
same,normalized growth,"locus YER015W, strain faa2, stronger effect = lower value",0.98 (inactive)
same,normalized growth,"locus YER016W, strain bim1, stronger effect = lower value",0.992 (inactive)
same,normalized growth,"locus YER110C, stronger effect = lower value",0.925 (inactive)
same,normalized growth,"locus YER111C, strain swi4, stronger effect = lower value",0.98 (inactive)
same,normalized growth,"locus YER155C, strain BEM2 (second series), stronger effect = lower value",1 (inactive)
same,normalized growth,"locus YER155C, strain BEM2, stronger effect = lower value",0.947 (inactive)
same,normalized growth,"locus YER167W, strain BCK2, stronger effect = lower value",0.978 (inactive)
same,normalized growth,"locus YFR010W, strain ubp6, stronger effect = lower value",0.978 (inactive)
same,normalized growth,"locus YGL078C, strain dbp3, stronger effect = lower value",0.804 (active)
same,normalized growth,"locus YGL086W, strain mad1, stronger effect = lower value",0.965 (inactive)
same,normalized growth,"locus YGL167C, strain pmr1, stronger effect = lower value",0.978 (inactive)
same,normalized growth,"locus YGL173C, strain kem1, stronger effect = lower value",0.949 (inactive)
same,normalized growth,"locus YGL227W, strain vid30, stronger effect = lower value",0.975 (inactive)
same,normalized growth,"locus YGL240W, strain doc1, stronger effect = lower value",0.956 (inactive)
same,normalized growth,"locus YGL248W, strain PDE1, stronger effect = lower value",0.97 (inactive)
same,normalized growth,"locus YGL253W, strain hxk2, stronger effect = lower value",0.944 (inactive)
same,normalized growth,"locus YGR135W, strain pre9, stronger effect = lower value",0.903 (inactive)
same,normalized growth,"locus YGR252W, strain gcn5, stronger effect = lower value",0.606 (active)
same,normalized growth,"locus YHR013C, strain ard1, stronger effect = lower value",0.993 (inactive)
same,normalized growth,"locus YHR027C, strain rpn1, stronger effect = lower value",0.96 (inactive)
same,normalized growth,"locus YHR030C, strain SLT2, stronger effect = lower value",0.997 (inactive) and 0.788 (active)
same,normalized growth,"locus YHR079C, strain IRE1 (second series), stronger effect = lower value",0.941 (inactive)
same,normalized growth,"locus YHR079C, strain IRE1, stronger effect = lower value",0.703 (active)
same,normalized growth,"locus YHR094C, strain hxt1, stronger effect = lower value",0.955 (inactive)
same,normalized growth,"locus YHR129C, strain ARP1, stronger effect = lower value",0.984 (inactive)
same,normalized growth,"locus YHR142W, strain chs7, stronger effect = lower value",0.96 (inactive)
same,normalized growth,"locus YHR200W, strain rpn10, stronger effect = lower value",0.961 (inactive)
same,normalized growth,"locus YIL066C, strain RNR3, stronger effect = lower value",0.963 (inactive)
same,normalized growth,"locus YIL073C, strain SPO22, stronger effect = lower value",0.978 (inactive)
same,normalized growth,"locus YIL125W, strain kgd1, stronger effect = lower value",0.78 (active)
same,normalized growth,"locus YIR030C, strain dcg1, stronger effect = lower value",0.961 (inactive)
same,normalized growth,"locus YJL092W, strain hpr5, stronger effect = lower value",0.983 (inactive)
same,normalized growth,"locus YJL095W, strain BCK1 (second series), stronger effect = lower value",0.985 (inactive)
same,normalized growth,"locus YJL095W, strain BCK1, stronger effect = lower value",0.98 (inactive) and 0.786 (active)
same,normalized growth,"locus YJL115W, strain asf1, stronger effect = lower value",0.983 (inactive)
same,normalized growth,"locus YJL129C, strain trk1, stronger effect = lower value",0.911 (inactive)
same,normalized growth,"locus YJL134W, strain LCB3, stronger effect = lower value",0.996 (inactive)
same,normalized growth,"locus YJL154C, strain vps35, stronger effect = lower value",0.99 (inactive)
same,normalized growth,"locus YJL164C, strain tpk1, stronger effect = lower value",0.97 (inactive)
same,normalized growth,"locus YJL166W, strain qcr8, stronger effect = lower value",0.981 (inactive)
same,normalized growth,"locus YJL168C, strain set2, stronger effect = lower value",0.968 (inactive)
same,normalized growth,"locus YJL187C, strain SWE1 (second series), stronger effect = lower value",0.955 (inactive)
same,normalized growth,"locus YJR043C, strain POL32, stronger effect = lower value",0.916 (inactive)
same,normalized growth,"locus YJR066W, strain TOR1, stronger effect = lower value",0.747 (active)
same,normalized growth,"locus YKL009W, strain mrt4, stronger effect = lower value",0.954 (inactive)
